Results taken from PubChem BioAssay (NCATS).
Records with an inconclusive call do not appear. A call without a number means that no potency is given here. Unmarked numbers belong to inactive results. Activity calls are given as the source filed them. Calls come from the whole dose curve; as a rule, active = well fitted inhibition curve with a large enough effect; inconclusive = small, poorly fitted or top-dose-only effect; inactive = no such curve, though single readings can be large or run the other way.

target: Retinaldehyde dehydrogenase 3 (Homo sapiens) (UniProt P47895); assay: qHTS for Inhibitors of the Aldehyde Dehydrogenase Family (ALDH1A3) Primary screen (AID 2061315); conditions: ALDH inhibition qHTS; series mostly up to 56 µM

Row | Structure (SMILES) | Potency | activity change, negative = inhibition
1 | O=C(CCCN1CCN(c2ccc(F)cc2)CC1)NC1c2ccccc2CSc2ccccc21 (stereo not drawn) | inactive | –
2 | Cc1nc2ccc(Oc3ccc(F)cc3)cc2c(=O)n1C[C@H]1CCCN(C(C)C)C1 | inactive | –
3 | CCCCn1c(-c2ccccc2)nc(-c2ccccc2)c1CN(Cc1ccc2c(c1)OCO2)Cc1ccc2c(c1)OCO2 | inactive | –
4 | O=C(CC1C(=O)Nc2ccccc21)OC[C@H]1O[C@@H](OCCc2ccc(O)cc2)[C@H](O)[C@@H](O)[C@@H]1O (stereo partly drawn) | inactive | –
5 | CC[C@H](C)/C=C(C)/C=C/C1=CC2=CC(=O)[C@]3(C)OC(=O)[C@@H](C(C)=O)[C@@H]3C2=CO1 | inactive | –
6 | N#Cc1ccc(Nc2nc(-c3ccc(O)cc3O)cs2)cc1C(F)(F)F | inactive | –
7 | CC1(C)CC[C@]2(C(=O)O[C@@H]3O[C@H](CO[C@@H]4O[C@H](CO)[C@@H](O)[C@H](O)[C@H]4O[C@@H]4O[C@H](CO)[C@H](O)[C@H](O)[C@H]4O)[C@@H](O)[C@H](O[C@@H]4O[C@H](CO)[C@@H](O)[C@H](O)[C@H]4O)[C@H]3O)CC[C@]3(C)C(=CCC4[C@@]5(C)CC[C@H](O[C@@H]6OC[C@@H](O)[C@H](O)[C@H]6O)[C@@](C)(C(=O)O)C5CC[C@]43C)[C@@H]2C1 (stereo partly drawn) | – | 11.9% [at 11.2 µM]
8 | CC1OC(O[C@H]2[C@@H](O)C[C@@]3(C)C([C@H](O)C[C@]4(C)C3CC=C3C5CC(C)(C)CC[C@]5(C(=O)OC5OC(CO)C(O)C(O)C5OC5OCC(OC6OCC(OC7OCC(O)C(O)C7O)C(O)C6O)C(OC6OCC(O)(CO)C6O)C5O)CC[C@]34C)[C@]2(C)CO)C(O)C(O)C1O (stereo partly drawn) | – | -4.53% [at 11.2 µM]
